Source: PubChem BioAssay
RORg inh: qHTS for inhibitors of ROR gamma transcriptional activity; hit rate 5.4% among 310,000; Drosophila S2 Gal4-RORgamma UAS-luciferase reporter, 20 h; Potency, µM (highest dose often 53.6 µM), without a hit: top-dose activity change, negative = inhibition, hits mostly inhibitors; Nuclear receptor ROR-gamma (Mus musculus), P51450; note: potency is the fitted concentration of half-maximal effect; nearly all actives have a fitted effect of over 60% in size
Target sequence (P51450 whole entry, looked up, the tested form may be a part): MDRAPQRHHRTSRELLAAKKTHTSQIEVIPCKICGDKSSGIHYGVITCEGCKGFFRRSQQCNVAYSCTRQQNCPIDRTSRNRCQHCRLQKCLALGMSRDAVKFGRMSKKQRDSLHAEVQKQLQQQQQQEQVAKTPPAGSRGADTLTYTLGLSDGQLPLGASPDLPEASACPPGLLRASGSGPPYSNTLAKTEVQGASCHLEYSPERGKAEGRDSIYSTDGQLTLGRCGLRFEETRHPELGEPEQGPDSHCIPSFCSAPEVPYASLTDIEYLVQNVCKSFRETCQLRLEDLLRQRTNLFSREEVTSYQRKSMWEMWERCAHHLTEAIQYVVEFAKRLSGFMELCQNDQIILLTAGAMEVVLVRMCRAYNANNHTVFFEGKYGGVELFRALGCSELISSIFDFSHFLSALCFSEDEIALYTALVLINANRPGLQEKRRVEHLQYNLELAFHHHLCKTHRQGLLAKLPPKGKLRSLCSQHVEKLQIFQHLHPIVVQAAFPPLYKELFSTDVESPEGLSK
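Compounds are pin-transferred onto Drosophila Schneider cells expressing a copper-inducible Gal4–ROR gamma transactivation domain fusion. After 1 hr, copper sulfate is added to 700 uM final; luciferase is read 20 hr later.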
DT40 TDP1 no CPT: qHTS for Inhibitors of human tyrosyl-DNA phosphodiesterase 1 (TDP1): qHTS in cells in absence of CPT; DT40 Tdp1-/- hTDP1 cells, no CPT, ATP luminescence, 48 h; Potency, µM (series often up to 46.2 µM), for the others: at the top dose activity change, negative = growth inhibition, hits mostly inhibitors; hit rate 15% among 420,000; AID 686978, 2013; note: potency is the fitted concentration of half-maximal effect; nearly all actives have a fitted effect of over 55% in size
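No-CPT arm: Tdp1-/-;hTDP1 DT40 cells (400/well) plus compounds, incubated ≥48 hr at 37 °C. Readout CellTiter-Glo luminescence.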
DT40 TDP1 CPT: qHTS for Inhibitors of human tyrosyl-DNA phosphodiesterase 1 (TDP1): qHTS in cells in presence of CPT; chicken DT40 Tdp1-/-;hTDP1 cells + 20 nM CPT, ATP luminescence, 48 h; Potency, µM (titrated, usually from 46.2 µM), for the others: at the top dose activity change, negative = growth inhibition, hits mostly inhibitors; hit rate 12% among 420,000; note: potency is the fitted concentration of half-maximal effect; nearly all actives have a fitted effect of over 55% in size
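Chicken DT40 Tdp1-/- cells complemented with human TDP1, 400 cells/well, exposed to compounds plus 20 nM camptothecin for at least 48 h at 37 C; viability read as ATP content by CellTiter-Glo luminescence.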
IL-1B inflam inh: qHTS for Inhibitors of Inflammasome Signaling: IL-1-beta AlphaLISA Primary Screen; THP-1 LPS/ATP IL-1B secretion, AlphaLISA, 16 h; active compounds read low; hit rate 4.7% among 360,000; activity change, % at 57.5 µM; in the data active = activity change below about -50%; inconclusive = mostly about -30% to -49%
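THP-1 cells pretreated 1 hr with compounds (up to 57.5 uM final), then stimulated with LPS (250 ng/mL final) plus ATP (1.25 mM final); secreted IL-1B measured by AlphaLISA after 16 hr, decreased signal indicating inhibition.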
LDHA inh: qHTS assay for inhibitors of human lactate dehydrogenase | hit rate 0.15% among 480,000 | AID 1347041, 2019 | activity change, % (values are at about 110 or 230 µM) | L-lactate dehydrogenase A chain (Homo sapiens), P00338 | purified LDHA, NADH/diaphorase-resazurin fluorescence; active compounds read low; in the data active = activity change below about -30%; inconclusive = mostly about -25% to -30%;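 note: plate controls were DMSO wells for no effect and wells without enzyme for full effect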
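Enzyme activity of human lactate dehydrogenase 5 (2 nM; 0.06 mM NADH, 0.2 mM pyruvate, 5 min, RT) is measured via a resazurin/diaphorase fluorescence readout of residual NADH.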
VP16 counter: VP16 counterscreen qHTS for inhibitors of ROR gamma transcriptional activity | Drosophila S2 Gal4-VP16 UAS-luciferase, luminescence, 20 h | Potency, µM (highest dose often 53.6 µM), inactives show at the top dose activity, negative = inhibition, actives largely listed as inhibitors | hit rate 3.5% among 310,000 | AID 2546, 2010;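 note: Gal4-VP16 expression switched on by copper sulfate through the metallothionein promoter; potency is the fitted concentration of half-maximal effect; nearly all actives have a fitted effect of over 50% in size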
An asterisk follows results filed as active; ? = inconclusive; . = no result given; [ ] = another dose, or the depositor's remark. In the library only some 18% were active in any assay of this set; here they are far more common. Unless noted, calls come from the whole dose curve; as a rule, active = well fitted curve in the direction sought with a large enough effect; inconclusive = small, poorly fitted or top-dose-only effect, or another doubt; inactive = no such curve, though single readings can be large; an effect the other way counts as inactive or inconclusive. Unless noted, % is set by controls: 0 for no effect and ±100 for the full control effect.

SMILES | RORg inh | DT40 TDP1 no CPT | DT40 TDP1 CPT | IL-1B inflam inh | LDHA inh | VP16 counter
COc1ccccc1-c1cc(NC(C)=O)c2ncc(-c3cccc(C(F)(F)F)c3)n2c1 | . | 21µM* | 23µM* | -4 | 3 | .
COc1ccccc1NC(=O)CSc1nnc2c3ccccc3n(C(C)C)c2n1 | . | 4.6µM* | 3.7µM* | . | -2 | .
Cc1n(C)c2cc(Cl)ccc2[n+]1Cc1ccccc1 | -2% | 23µM* | ? | -1 | -24 | -7%
CC1=NN(C(N)=S)C(=O)C1N=Nc1c(Cl)cc([N+](=O)[O-])cc1Cl (stereo unspecified) | 0.35µM* | 16µM* | ? | -19 | 0 | 1.6µM*
Cc1ccc(NC(=O)C(C)OC(=O)C2=CN3CCS(=O)(=O)N=C3C=C2)cc1 (stereo unspecified) | . | . | . | . | 3 | .
CCN(CC)CCOC(=O)c1ccc(NC(=O)c2cn(-c3ccccc3)nc2-c2cccs2)cc1 | ? | 21µM* | ? | -53* | -15 | ?
CCN(CC)CCNC(=O)c1ccc(CN)cc1 | . | . | . | . | 2 | .
C=CCNC(=O)c1ccc2c3n(nc2c1)-c1ccccc1CO3 | ? | 23µM* | 15µM* | 6 | 0 | ?
C#CCn1c(=NC(=O)c2ccc(S(=O)(=O)N3CCCc4ccccc43)cc2)sc2cc(S(N)(=O)=O)ccc21 | 27% | 15µM* | 13µM* | 16 | -13 | -7%
FC(F)(F)c1ccnc(Oc2ccc(-c3nc4ccccc4s3)cc2)n1 | . | . | . | . | -5 | .
O=C(Nc1cc(C(F)(F)F)ccc1F)c1cccc(COc2ccc(Cl)cc2)c1 | . | . | . | . | 8 | .
C[C@H]1CCCCO[C@H](CN(C)C(=O)Nc2ccc(F)cc2)[C@@H](C)CN([C@@H](C)CO)C(=O)c2cc(NC(=O)Nc3ccc4c(c3)OCO4)ccc2O1 | . | ? | 21µM* | -17 | 13 | .
COc1ccc(-c2cc3nc(-c4ccccc4)cc(N4CCN(C(=O)c5ccsc5)CC4)n3n2)cc1 | . | 5.2µM* | 7.3µM* | -19 | -5 | .
Cc1ccc(C(=O)COC(=O)c2ccc(O)cc2)s1 | . | . | . | . | 1 | .
CC(NC(=O)OC(C)(C)C)C(=O)NC(CCC(=O)OCc1ccccc1)C(N)=O (stereo unspecified) | 14% | 29µM* | -28% | -8 | -11 | 5%
Cc1ccccc1NC(=O)C(=O)NCC(c1ccc2c(c1)OCO2)N1CCN(c2ccccc2)CC1 (stereo unspecified) | . | ? | ? | . | 6 | .
CC(C)Oc1ccccc1OCCCOc1cccc2cccnc12 | 14µM* | 21µM* | ? | ? | -6 | -27%
COc1ccc(-c2cc(C(=O)N(C)CC(=O)Nc3cccc(F)c3)c3ccccc3n2)cc1OC | . | 21µM* | 21µM* | -2 | 0 | .
CC(C)C(=O)Nc1ccc2[nH]cc(C(C(=O)O)N3CCN(Cc4ccccc4)CC3)c2c1 (stereo unspecified) | . | . | . | . | 4 | .
CCN(CC)CCCNC(=O)c1nn(-c2ccc(OC)c(Cl)c2)c(=O)c2c1c1ccccc1n2C | . | 16µM* | ? | . | -4 | .
COc1ccccc1C1CN(Cc2cccc(C)n2)Cc2ccccc2O1 (stereo unspecified) | . | 16µM* | -30%[9.04 µM] | . | . | .
CC(C)(C)OC(=O)C1=CC[C@@H](c2ccc(Cl)c(Cl)c2)N(S(=O)(=O)c2ccc(F)cc2)[C@H]1c1cccc(F)c1 | . | 15µM* | ? | 3 | -6 | .
Cc1cnc(NC(=O)CC(C)c2ccccc2)s1 (stereo unspecified) | ? | 5.2µM* | 6.5µM* | 36 | 4 | -13%
Cc1ccc(NC(=O)N2CCN(C(=O)c3ccco3)CC2)cc1Cl | ? | ? | -20% | 3 | 3 | 19%
O=C1Cc2ccccc2Sc2c(OCCN3CCCCC3)cccc21 | 15% | ? | ? | -72* | 12 | -26%
SMILES | RORg inh | DT40 TDP1 no CPT | DT40 TDP1 CPT | IL-1B inflam inh | LDHA inh | VP16 counter
O=C(CN(C1CCCCC1)S(=O)(=O)c1ccc(Br)cc1)Nc1ccc(F)cc1F | . | . | . | . | 0 | .
CC(C)C[C@H]1CNC(=O)C(=O)N1CC1CCN(CCc2ccccc2)CC1 | . | 17% | -12% | -7 | -10 | .
Cc1ccc(-n2c(=O)c3cccnc3n2CC(=O)Nc2cc(Cl)ccc2C)cc1 | . | -21% | -15% | . | -1 | .
CNC(=O)Cc1ccc(NC(=O)C=C(C)C)cc1 | . | . | . | . | -1 | .
Cc1cc(/C=C(\C#N)C(=O)O)c(C)n1C1CC1 | -5% | -16% | -11% | -5 | 1 | 2%
Cn1c(=O)oc2ccccc2c1=O | . | -11% | 1% | 7 | -3 | .
CC(C)(Oc1ccc(Cl)cc1)C(=O)NC1CCN(Cc2ccccc2)CC1 | . | 18µM* | ? | ? | -3 | .
CC(NC(=O)CSc1nnnn1-c1ccc(O)cc1)c1ccc2c(c1)CCCC2 (stereo unspecified) | . | . | . | . | -7 | .
COc1cc(-c2nc3sccn3c2Nc2cccc(C)c2)ccc1O | . | 16µM* | ? | . | 23 | .
O=C(NCC(c1ccccc1)c1c[nH]c2ccccc12)c1ccccn1 (stereo unspecified) | . | . | . | . | 13 | .
ON=C1c2ccccc2-c2cc(Br)ccc21 | . | ? | 7.3µM* | -52* | 7 | .
CN(C)c1ccc(CNC(=O)CCc2ccc(S(=O)(=O)N3CCCCCC3)cc2)cc1 | . | 15µM* | ? | -64* | 0 | .
CC1=C(CO)C(=O)OC([C@@H](C)C2CC[C@H]3C4C[C@H]5O[C@]56[C@@H](O)C=CC(=O)[C@]6(C)C4CC[C@]23C)C1 (stereo partly specified) | ? | 1.3µM* | 1.5µM* | -107* | -4 | ?
Cc1cc(C)c2nc(/N=C(\N)NC(=O)Nc3ccccc3)nc(C)c2c1 | -3% | 18µM* | 23µM* | -9 | 0 | -21%
Brc1cccc(-c2noc(CCc3nc4ccccc4[nH]3)n2)c1 | . | . | . | . | 6 | .
CCc1cccc(C)c1NC(=O)CSc1nc2ccccc2nc1Cc1ccccc1 | . | 16µM* | ? | . | 0 | .
COc1ccccc1C1CN(c2ccccc2)N=C1c1cccs1 (stereo unspecified) | -2% | ? | ? | 22 | -2 | 7%
COc1ccccc1C1CN(Cc2c(O)cccc2OC)Cc2ccccc2O1 (stereo unspecified) | . | -19% | 6%[9.04 µM] | . | . | .
CCOC(=O)Cc1cc(=O)n2[nH]c(NCc3ccccc3Cl)nc2n1 | . | . | . | . | -5 | .
Fc1ccc(-c2cc(C(F)(F)F)nc(N3CCCCC3)n2)cc1 | 7% | 5% | -44% | 44 | -13 | -6%
C(#Cc1ccccc1)C[N+]1(CC#Cc2cccc3ccccc23)CCOCC1 | ? | 4.6µM* | 6.5µM* | -84* | -6 | -23%
